This is an account of results in PubChem BioAssay (NCI).

Experiment in all cases: NCI-60 one-dose screen, 48 h (100 = growth as untreated, 0 = no growth, -100 = all killed)
Common to all, as to conditions: 10 µM unless noted

For test [1], the system named is DU-145 prostate.
The subject of test [2] is K-562 leukemia.
Test [3] concerns MDA-MB-231 breast.
The subject of test [4] is RXF 393 renal.
Test [5] deals with SF-268 CNS.
The test system of test [6] is SF-295 CNS.
Test [7] relates to SF-539 CNS.
The test system of test [8] is UACC-257 melanoma.
Test [9] concerns M14 melanoma.
In test [10] the test system is HCT-15 colon.
Test [11] has as its system HT29 colon.
Test [12] relates to SNB-19 CNS.
Test [13] relates to U251 CNS.
In test [14] the test system is PC-3 prostate.
For test [15], the system named is UACC-62 melanoma.
The test system of test [16] is SK-MEL-28 melanoma.
The subject of test [17] is MALME-3M melanoma.
In test [18] the test system is SNB-75 CNS.
Test [19] concerns SK-MEL-5 melanoma.
For test [20], the system named is LOX IMVI melanoma.

“And” between values parts separate entries of the source, which are not always exact repeats. Equal values may be shown once. About 83,000 compounds went through this panel and 20% of them were active in at least one assay; those are over-represented in the sample as a whole.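 Growth was measured after 48 h exposure to one concentration of compound in 96-well plates. Values under 10 count as active.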 The source made the active and inactive calls.

As to `COc1cc(NC(=O)COc2ccccc2)c(C(N)=O)cc1OC`, the growth is 23.6% (inactive) in [1]; 7.84% (active) in [2]; 51.2% (inactive) in [3]; 6.01% (active) in test [4]; 53.4% (inactive) in test [5]; 7.73% (active) in test [6]. In addition, the growth is -23.9% (active) in test [7]; 51.3% (inactive) in test [8]; 16.8% (inactive) in [9]; 30.1% (inactive) in test [10]; 1.53% (active) in test [11]; 56% (inactive) in test [12]. Also, the growth is 17.8% (inactive) in test [13], 30.7% (inactive) in [14], 51.9% (inactive) in test [15] and 70.1% (inactive) in [16].

Regarding `O=C1NC(=S)NC1C(Cc1ccccc1)c1ccco1` (stereo unspecified), the growth in test [15] is 36.5% [100 µM] (inactive) and 57.6% [100 µM] (inactive).

Regarding `Clc1ccc(C2=Nc3cccc4cccc(c34)N2)cc1Cl`, the growth in test [1] was 110% (inactive); in [17], 102% (inactive); in test [3], 97.4% (inactive); in test [4], -5.75% (active); in test [6], 112% (inactive); in [7], 108% (inactive). The growth in test [8] is 93.6% (inactive); in test [9] it was 103% (inactive); in test [10], 70.2% (inactive); in test [11], 101% (inactive); in test [18] it was 77.5% (inactive); in test [12], 70.3% (inactive). Also, the growth in [13] was 104% (inactive); in test [14], 65.8% (inactive); in test [19], 91.6% (inactive); in test [15], 109% (inactive); in test [20], 84% (inactive); in [16], 104% (inactive).

With `CCOc1cc2c(cc1O)C(=O)C[C@@H]1[C@@H]2CC[C@]2(C)[C@@H](O)CC[C@@H]12`, the growth in test [15] is 13.5% [100 µM] (inactive) and 0.709% [100 µM] (active).

As for `CSc1nnc(-c2sc3nnc(-c4ccccc4)c(-c4ccccc4)c3c2O)o1`, the growth in test [1] was 84.7% (inactive); in [3], 90.4% (inactive); in [4], 82.6% (inactive); in test [5], 80.6% (inactive); in test [6], 40.8% (inactive); in test [7], 84.6% (inactive). For the same compound, the growth in [8] was 91.6% (inactive); in test [9], 73% (inactive); in [10], 54.6% (inactive); in test [11] it was 107% (inactive); in [12], 66.4% (inactive); in test [13], 62.9% (inactive). Also, the growth in [19] is 83.5% (inactive); in test [15] it was 58.9% (inactive); in test [16] it was 85.5% (inactive).

As for `CC(=O)OCC1O[C@@H]([S-])C(OC(C)=O)[C@H](OC(C)=O)[C@@H]1OC(C)=O.[Au+].c1ccc(CN2[CH-]N(Cc3ccccc3)C(c3ccccc3)=C2c2ccccc2)cc1`, the growth in [6] was 31.1% (inactive).

`CCOc1ccc(/C=N\N2CCCCCC2)cc1OCC`: the growth in test [1] is 108% (inactive); in test [3], 77.7% (inactive); in [4] it was 103% (inactive); in test [5], 102% (inactive); in test [6], 104% (inactive); in test [7], 97.2% (inactive). For the same compound, the growth in test [8] is 96.2% (inactive); in test [9], 105% (inactive); in test [10], 62.1% (inactive); in test [11] it was 100% (inactive); in [18], 85.2% (inactive); in test [12], 96.2% (inactive). In addition, the values for the growth in test [13], in [15] and in test [16] were 86% (inactive), 75.1% (inactive) and 95.5% (inactive), respectively.

Consider `N#C/C(=C\c1ccccc1)C(=O)Nc1nnc(-c2ccccc2)o1`, for which the growth in test [15] is 36.9% [100 µM] (inactive) and -78.4% [100 µM] (active).

Regarding `CCCCCCCCCCCCCCCC[N+]1(C)CCOCC1`, the growth in test [1] is 28.7% (inactive); in [17] it was -2.82% (active); in [3] it was -7.42% (active); in test [4] it was -79.9% (active); in test [5], -34.5% (active); in test [6], 19.8% (inactive). Moreover, the growth in test [7] was -1.77% (active); in test [8], 49.4% (inactive); in test [9], 1.49% (active); in test [10], 40.4% (inactive); in test [11], 1.36% (active); in [18], 11.7% (inactive). In addition, the growth is -29.1% (active) in test [12]; -84.8% (active) in test [13]; -52% (active) in test [14]; 40% (inactive) in test [19]; 46.9% (inactive) in test [15]; -79% (active) in [20]. Besides, the growth in [16] is 86% (inactive).

With `Oc1ccc(/C=C/c2cc(O)cc3c2C(c2cc(O)cc(O)c2)C(c2ccc(O)c(O)c2)O3)cc1` (stereo unspecified), the growth in test [15] was -57.3% [100 µM] (active) and -23.7% [100 µM] (active).

For `Cc1cc(O)cc2c1[C@H]1CC[C@]3(C)[C@@H](O)CC[C@H]3[C@@H]1C=C2`, the growth was 113% (inactive) in [1]; 80.9% (inactive) in test [3]; 92.2% (inactive) in test [5]; 98.4% (inactive) in test [7]; 85.2% (inactive) in test [8]; 77.5% (inactive) in test [9]. Also, the growth was 78.7% (inactive) in test [10]; 93.5% (inactive) in test [11]; 76.2% (inactive) in [18]; 94.7% (inactive) in [12]; 92.5% (inactive) in [13]; 86.3% (inactive) in [14]. In addition, the growth was 83.8% (inactive) in test [19], 73.5% (inactive) in test [15], 81.3% (inactive) in test [20] and 99.8% (inactive) in test [16].

For the compound `CC1=C(C/C=C(\C)CCC[C@H](C)CCC[C@H](C)CCCC(C)C)C(=O)c2ccccc2C1=O`, the growth in test [1] is 120% (inactive); in test [17], 102% (inactive); in test [3], 106% (inactive); in [4], 119% (inactive); in test [5], 108% (inactive); in [6], 101% (inactive). The growth was 96.4% (inactive) in [7]; 98.2% (inactive) in [8]; 104% (inactive) in test [9]; 104% (inactive) in test [10]; 105% (inactive) in [11]; 101% (inactive) in test [12]. Further, the growth is 98.5% (inactive) in [13]; 98.2% (inactive) in test [14]; 112% (inactive) in test [19]; 96.4% (inactive) in test [20]; 128% (inactive) in test [16].
